Screening data from PubChem BioAssay.
In the library only some 1.8% were active in any assay of this set; here they are far more common.
Jurkat NFkB inh = inhibitors of the PMA/ionomycin-induced NF-kB reporter in Jurkat cells | AID 435003 | actives 0.53% (n = 330,000) | inhibition, % at 4 µM | PMA/ionomycin-induced NF-kB luciferase reporter, luminescence; in the data active = inhibition above about 50%
Gli-Sufu block = blocks Gli-Sufu signaling in a luciferase reporter. Sufu-KO-LIGHT fibroblasts, Gli luciferase reporter luminescence. inhibition, % at 5 µM. actives 0.74% (n = 340,000). AID 588413;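 active = inhibition above about 55%, limit read from the data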;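 note: 0% = DMSO-treated cells and 100% = wells with medium but no cells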
Beta cell apopt = blocks beta cell apoptosis; protection from apoptosis, % (test concentration not listed); actives 0.8% (n = 300,000); INS-1E cytokine-induced death, ATP luminescence, 48 h; percent of positive-control rescue, neutral wells zero; AID 435005;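 active = Every replicate reaches about 75%, or at least half do and their mean reaches it too, limit read from the data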;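 note: 0% = cytokine-treated negative control wells and 100% = positive control rescue; higher means more ATP so stronger rescue from cytokine killing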
697 NFkB inh = lowers PMA/ionomycin-induced NF-kB signal in 697 B cells; 697 B-cell NF-kB luciferase reporter, 16 h; inhibition, % at 4 µM; actives 0.33% (n = 330,000); in the data active = inhibition above about 35%
* = called active by the depositor.

Screening Cc1ccc(C)c(NC(=O)c2ccccc2NS(=O)(=O)c2cc([N+](=O)[O-])ccc2C)c1 returned Jurkat NFkB inh 3, Gli-Sufu block 34, Beta cell apopt 112* and 697 NFkB inh -12.
Screening O=C(CC1C(=O)NCCN1C/C=C/c1ccccc1)NCCc1cnccn1 (configuration not stated) returned Jurkat NFkB inh 1, Gli-Sufu block 1, Beta cell apopt 0 and 697 NFkB inh 5.
For O=C(N/N=C/c1ccc(F)cc1)c1cc(-c2ccccn2)nc2ccccc12 the results were Jurkat NFkB inh 11, Gli-Sufu block 4 and 697 NFkB inh 4.
For CC(=O)/C(=N\Nc1ccccc1)Sc1cccc2cccnc12 the results were Jurkat NFkB inh 4, Gli-Sufu block 3, Beta cell apopt -2 and 697 NFkB inh -17.
Screening COc1cccc(/C=N/NC(=O)c2cc(-c3ccccn3)nc3ccccc23)c1O returned Jurkat NFkB inh 21, Gli-Sufu block 45, Beta cell apopt 93* and 697 NFkB inh -49.
`O=C1C(=O)c2c(C(=O)c3ccccc3)coc2-c2ccccc21` gave Jurkat NFkB inh -6, Gli-Sufu block 25, Beta cell apopt 101* and 697 NFkB inh 14.
`CCC(=O)NC(c1cccs1)c1cc(Cl)c2cccnc2c1O` (configuration not stated) gave Jurkat NFkB inh 12, Gli-Sufu block 47, Beta cell apopt 99* and 697 NFkB inh -13.
Clc1ccccc1CN(Cc1ccco1)Cc1nnnn1C1CCCC1 was read as Jurkat NFkB inh 6, Gli-Sufu block 5, Beta cell apopt -17 and 697 NFkB inh -3.
`CCOc1ccc(C(=O)Nc2ccc(N3CCN(C(C)=O)CC3)cc2)cc1[N+](=O)[O-]` gave Jurkat NFkB inh 14, Gli-Sufu block 5, Beta cell apopt -3 and 697 NFkB inh 8.
Screening CCN(CC)CCN1c2ccccc2Sc2ccc3ccccc3c21 returned Jurkat NFkB inh 6, Gli-Sufu block 26, Beta cell apopt 106* and 697 NFkB inh -6.
`CCC(C)(C)NC(=O)Cn1c(-c2ccccc2)cc(C(C)=O)c1C` gave Jurkat NFkB inh 11, Gli-Sufu block -6, Beta cell apopt -5 and 697 NFkB inh 20.
For COc1ccc2[nH]c(=O)c(CN(C(=O)c3cccnc3)c3cccc(C)c3)cc2c1 the results were Jurkat NFkB inh -4, Gli-Sufu block 9, Beta cell apopt 4 and 697 NFkB inh 14.
`COc1cccc(/C=N/NC(=O)c2ccc(-c3ccccc3)cc2)c1O` gave Jurkat NFkB inh 24, Gli-Sufu block 34, Beta cell apopt 107* and 697 NFkB inh -26.
Screening COCCCNC(=O)Cn1nnc(-c2ccc(NC(=O)c3cccnc3)cc2)n1 returned Jurkat NFkB inh 3, Beta cell apopt 97* and 697 NFkB inh -33.
For Cn1c(SCc2nnc(-c3ccccc3Br)o2)nc2sc3c(c2c1=O)CCC3 the results were Jurkat NFkB inh 3, Gli-Sufu block 5, Beta cell apopt 3 and 697 NFkB inh -12.
`Cc1cc(C)c(S(=O)(=O)/N=C2\C=C(Nc3ccc(C(=O)O)cc3)C(=O)c3ccccc32)c(C)c1` gave Jurkat NFkB inh 4, Gli-Sufu block -1, Beta cell apopt 113* and 697 NFkB inh -14.
For CC(=O)C1=C(C)NC(SCC(=O)c2ccc(Cl)c(Cl)c2)=C(C#N)C1c1ccco1 (configuration not stated) the results were Jurkat NFkB inh 7, Gli-Sufu block -1, Beta cell apopt 100* and 697 NFkB inh 11.
`CCN1C[C@@H]2[C@@H]3C(=O)N(Cc4ccccc4)C(=O)[C@@H]3[C@](Cc3ccccc3)(C1=O)N2C(=O)c1ccc(Cl)c(Cl)c1` gave Gli-Sufu block 3.
Screening CC(=O)c1sc(NC(=O)c2cc(-c3ccccc3)nn2-c2ccccc2)nc1C returned Jurkat NFkB inh -5, Gli-Sufu block 14, Beta cell apopt -6 and 697 NFkB inh -14.
For CNc1nc(CCN2C(=O)c3ccccc3C2=O)cs1 the results were Jurkat NFkB inh -19, Gli-Sufu block 4, Beta cell apopt -7 and 697 NFkB inh -7.
